In PubChem BioAssay AID1508600 (Functional Genomics Laboratory (NCATS/FGL), 2020):
The campaign covered roughly 53,000 sequences. About 3,700 (7%) were called active.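 The calls were made as follows: active = gene knockdowns whose robust z-score for IL-1 alpha signal is at least 2 or at most -2, so actives lie on both sides; inactive = the rest.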 This excerpt belongs to a sample that is enriched for actives.

Test: Components of the Cytosolic LPS Sensing Pathway: Gene Identification via Genome-wide siRNA Screen;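 also: robust z of the log signal after scaling to non-targeting control siRNA wells of the plate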
Conditions: RAW264.7 macrophages, IL-1a HTRF, actives lie on both sides, screened at 100 nM (by protocol), cells primed 5 h with Pam3CSK4 first
Procedure, shortened: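 RAW264.7 mouse macrophages reverse-transfected with single siRNAs (100 nM final) for 48h, primed with Pam3CSK4 for 5 hours, then transfected with LipidA for 24 hour. Supernatant IL-1a read by HTRF; values normalized to negative-control median, log-transformed robust z-scores.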

z-score, active:
GGAUGAAAGUCCUGGACAGTT against Gli3 5.97, GCGAGAUGGAAGGAUCUUGTT against Anapc13 5.28, GGUCUCUUUCAUGCUCGCATT against Agr3 3.06, GGAUGACCAGAACUUCAGUTT against Zfp956 2.84, GGAAUGUACCAGAAAUACUTT against 4921504E06Rik 3.01, GGUACAAGGUCAUCAUGAGTT against Olfr1341 -2.85, GGACCAUGUUAGAGCAUGCTT against Traf2 -2.36, GACAGAGGAAUUUGUCUCCTT against Olfr1120 2.1, GGAGGGACAUGGAGAUUACTT against Ptpn18 3.15, GGCAGUUAUUCAGAAUUGATT against Nfu1 -2.2, GGAGAGAAGAUCAUUUCAATT against Ncam2 2.38, GGACAUAGAGAACAUCAUCTT against Cabp7 4.02, GGCCUUACCAAAUGGAAGUTT against Ifih1 2.89, CGAAUACUUGAUGUCCAUGTT against Harbi1 -2.16, GGAGCAACUACAAACAUCUTT against Acss2 2.35, GGUGAUGCCUGUGAAGACATT against Il3ra 2.04, GGUAGUCAAGUCGAAAGUATT against Ccdc18 -2.19, CCCAGCACAUGCUAUCUCUTT against Zbtb21 -2.6, GGAAAACCUAAUAAGGUUCTT against Iqce 2.72, GGCAUCAAGUGACUUAUAATT against Zfp772 2.47, GGUGUCUGCUUCUUCAAAGTT against Slc25a26 -2.33

z-score, inactive:
CCAAAGUCAUAAUUCCAACTT against Timm23 0.202, GGGCUAUGUUGUCUCAAAATT against Gsdma2 0.861, GGCUAAGCUGAAGAAGCACTT against Fam219b -0.326, GCAGAAGCGUGGCAUUGUATT against Ins2 0.5, GGAGCUGUUUCCAGUUCAGTT against Tomm40 -1.12, CGAGUGUUCCUCCAAGUGCTT against Fhl5 0.384, GGAUGUGAUGACUCAUUUUTT against Zbtb8os 0.976, CGAUAUUUGGUGUGAAAUGTT against Tmem70 -0.609, GGUGUAGAAUAGGACAAAUTT against Ntsr2 0.43, GCGUAGACUUGAGGACUUATT against Uimc1 -0.705, GGCGCAGUAUCACAGUCUUTT against Tle1 1.02, GCUGCUAUGACCUAUGGCATT against Sptlc2 -0.543, GCCUUCAUGGGAUUUGUCUTT against Opn1sw -0.498, GGUGAUGAUGAUGUCUUUGTT against B3gnt7 1.93, GCUGAUGUAAGUAUUCUAGTT against Pdcl 0.1, GGCCCAGAACAGAAAACUCTT against Clec1a -0.582, GCAACCUGUCAUUUUGUGATT against Olfr1134 -1.74, GCCAGUGUGACAUUUGGUATT against Eed 0.651, GGUGAACCUCAACAGACUCTT against Gtf3c4 -1.7, GCUCCUGUACAGUUCAAACTT against Mrpl17 0.0768, GGCACAUACGCUAUGAAGCTT against Prl2c5 -0.0959, GGAGAGCGAAGAAAAAAUGTT against Birc2 -0.852, GGUAAAGGGUUCUUGGACATT against Eps15l1 -0.156, GAAAGGAAAGCUAGCCAUGTT against Gm5622 0.614, GGCGGAUGAACAAAGUUGGTT against Polr1e 0.0863, GGAAGAAUCGUUUAUGACATT against Ppp4r2 0.73, CCAGGGUGGUCUUUUGAAGTT against Eif1 -1.66, GGUUAUAUUAUGUAGCCUATT against Klf17 0.332, GGAGGUCACCUUCUCAAACTT against Mrgprf 0.374, CCUUUACACGUAAAAGAAGTT against Zfp445 -0.194, GCAUUUGGAAUUUACCAUGTT against Wdr47 1.13, GCAUCCUGGCUUAUCCAUUTT against Hmgb1 -0.393, GGAAAUAGAUUUUCAGCUCTT against Dnase2b 0.138, GGCUACCAAGGCAGUUUCCTT against Glis1 -1.35, GGAACCACUGCUUUCAAAATT against Cd36 0.83, GCUGUACGUAGAUUCCAGATT against Mmp21 1.48, CCAAGGCCAUCUCAUUUUCTT against Olfr749 0.511, CCUGAUUCCAAAUGUGUUUTT against Sgcb 0.158, GGACCAGAUUGCUAAUGAGTT against Fam13a -0.0932, GGAAGUAUUGACGAGUGGGTT against Orai3 0.0813, GGGAAAACAGGUACGACUGTT against Odf1 -0.743, GCUUGGGUCAUAGGGAUGATT against Olfr1288 -0.371, GGAAAACAAGAGGUGAUCUTT against Bfar -1.62, GGAGCACUAUGAUGAGUUCTT against U2af1 -0.452, CCGGAGUGACCAUAUUCGUTT against Fgr -0.446, GCCUAGUGACCCUUUACUATT against Stx1a 0.51, GGAGAAGAAAGAAAAGCUUTT against Nusap1 -1.74, GGACCAGUUACUUUAACAUTT against Pkdrej 0.555, CCCAUUUGAAAUUAGGGUATT against Mief1 0.607, CCUUUGGAAUUUCUAAUACTT against Stil -0.286, GGUUCUUAAUGCAUUCCCGTT against Cyp2d9 -0.786, GGCCUCUUAUGUCAACCUGTT against Rpsa -1.57, GCGGCACUUUAUCAUUAUCTT against Hint3 0.398, GCUCAAGGACUUACGCAACTT against Zfp668 -1.61, GGUCAAGGAAUUAGUGAUUTT against Tctex1d1 0.398, GGUGAGCAUGGACUAUGAUTT against Syt12 -1.09, CCUGGUACAUCUCUGUUACTT against Olfr449 1.53, CCUUAUAAGAAAGAUAGACTT against Nhlrc2 -0.591, GCCACGAGUUCUUUGAAGCTT against Ubxn6 -0.15, CCCUGAAACAAUGAAUACATT against Serpini1 0.325, GGUGUAAUUGGGAAAAUUCTT against Inpp5f -1.17, GUGUCCAGUCCUAAAACGATT against Trib3 1.66, CGCCCAAAUUGACUAUUUGTT against Fam214b 0.351, GCUUGUAGGUGGAUACAUGTT against Slc30a4 -0.161, CCGUCUUUGUGCUAUGCUGTT against Sstr4 1.56, GCUCUUGUUAUUUACGUCGTT against Lgi1 0.478, GCUGGAUGGCCGUUUCAAATT against Fancd2os -0.00925, GCCAGGAUACUAAGUGUUUTT against Jpt2 1.05, GCCUGUGUGCUGUUGUGUUTT against Krtap5-1 1.33, CCCAGUAAAUAAGAGUACATT against Treml1 -1.33, GCAUUGGCAGACCCGAGUUTT against Pir 0.238, CCGUAGCGAGACUUACAUCTT against Asic3 1.88, CCAGCCAGACUGAAAAAGCTT against Stmnd1 -0.652, GGAGUUAAUUGCCCGCAACTT against Rab19 0.588, CCAUUACAUCAGCUUUAUUTT against Pamr1 -0.845, GGAAGUAAAGAGGAUCUCATT against Vat1l -0.678, GCUUUCUGGGUAACAUAGGTT against Ubqln3 -1.46, GCCAGAGUUUAUUAACUGCTT against Stxbp6 -0.809, GUGUUCAGGAAGCUGGCAGTT against Klra19 1.98, GGUGUCAACCAGUUGUUUUTT against Nr2c1 -1.2, GGAGGCUGUCUGUCUAAUATT against Trim39 0.25, CCCUAUCAACUGAUCUUUUTT against Scml2 -0.732, GGUCAUCAACGUGCUAGAGTT against Nucb1 -1.3, GCUCCGGAAAGUAAGCAGATT against Tnfrsf26 0.259, GCAACAUAUGUUCAAGAUCTT against Ccdc163 0.53, GGGACAACCCAUCAACAAUTT against Catsper1 -0.614
